Screens: PubChem, National Center for Advancing Translational Sciences (NCATS)
In the library only some 18% were active in any assay of this set; here they are far more common.
PLK1 PBD block – PLK1 (human) polo-box domain binding inhibition; AID 720504; hit rate 2.8% among 360,000; Potency, µM, hits mostly inhibitors; Plk1 PBD binding of FITC phosphopeptide, fluorescence polarization; also: series mostly up to about 57 µM; nearly all actives have a fitted effect of over 65% in size
GCN5L2 inh – blocks human GCN5L2 histone acetyltransferase; Q92830; GCN5L2 HAT assay, ThioGlo1 CoA-SH fluorescence; Potency, µM (titrated, usually from 58.9 µM), usual class: inhibitors; hit rate 0.21% among 390,000; AID 504327
Target sequence (Q92830 whole entry, looked up): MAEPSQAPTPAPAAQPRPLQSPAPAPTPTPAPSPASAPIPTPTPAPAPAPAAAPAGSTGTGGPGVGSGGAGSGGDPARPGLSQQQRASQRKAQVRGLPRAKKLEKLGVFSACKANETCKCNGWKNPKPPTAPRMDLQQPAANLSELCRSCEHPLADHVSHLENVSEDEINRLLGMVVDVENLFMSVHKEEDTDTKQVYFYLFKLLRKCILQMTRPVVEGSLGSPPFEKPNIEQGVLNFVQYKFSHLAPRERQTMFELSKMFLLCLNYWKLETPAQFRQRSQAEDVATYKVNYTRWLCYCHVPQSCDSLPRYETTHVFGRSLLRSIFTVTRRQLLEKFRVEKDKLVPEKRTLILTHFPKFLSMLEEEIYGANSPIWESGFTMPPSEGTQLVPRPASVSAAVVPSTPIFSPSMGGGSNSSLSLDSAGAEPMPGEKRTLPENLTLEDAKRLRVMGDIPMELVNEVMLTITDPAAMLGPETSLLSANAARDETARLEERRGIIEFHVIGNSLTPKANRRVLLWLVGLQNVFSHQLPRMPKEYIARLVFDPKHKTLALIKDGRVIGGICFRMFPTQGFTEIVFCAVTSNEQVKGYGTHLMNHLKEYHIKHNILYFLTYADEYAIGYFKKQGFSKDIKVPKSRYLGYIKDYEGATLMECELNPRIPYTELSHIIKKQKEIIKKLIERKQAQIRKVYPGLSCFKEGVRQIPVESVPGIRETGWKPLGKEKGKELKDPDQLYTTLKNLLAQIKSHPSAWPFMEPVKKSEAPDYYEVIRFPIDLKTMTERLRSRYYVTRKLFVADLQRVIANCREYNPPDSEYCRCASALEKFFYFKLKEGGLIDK
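Free CoA generated was detected with ThioGlo1 (50uM) fluorescence at Ex340nm/Em540nm, read immediately and after 20 min at room temperature. Enzyme, 20 nM in HEPES pH 7.5 buffer, saw compounds 15 min before adding 75uM H3(1-25) peptide and 70uM acetyl-CoA.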
TDP1 inh – inhibitors of human tyrosyl-DNA phosphodiesterase TDP1. Potency, µM (series often up to 130 µM), usual class: inhibitors. recombinant TDP1, AlphaScreen DNA substrate cleavage. hit rate 0.28% among 350,000; also: nearly all actives have a fitted effect of over 40% in size
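E. coli-derived human Tdp1, 1 nM final. Cpd preinc 15 min RT; substrate 15 nM final, 5 min RT; AS bead mix 10 ug/ml final, 10 min RT. Signal loss = tyrosine-FITC cleavage. No-enzyme wells = max signal.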
DT40 TDP1 CPT – growth inhibition of DT40 Tdp1-/-;hTDP1 cells with camptothecin (screen for TDP1 inhibitors). chicken DT40 Tdp1-/-;hTDP1 cells + 20 nM CPT, ATP luminescence, 48 h. Potency, µM (doses to about 46.2 µM), hits mostly inhibitors. hit rate 12% among 420,000; also: nearly all actives have a fitted effect of over 55% in size
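Chicken DT40 Tdp1-/- cells stably complemented with human TDP1 were seeded at 400 cells/well in medium containing 20 nM camptothecin, exposed to pin-transferred compounds, and grown at 37 °C for at least 48 hr. Viability was read as ATP luminescence.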
VDR inh – blocks the human vitamin D receptor; P11473; VDR-SRC2-3 peptide fluorescence polarization, 2 h; Potency, µM, most hits filed as inhibitors; hit rate 0.93% among 400,000
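FP read-out; VDR + SRC2-3 coactivator peptide; 23 nl compound by pintool; 2 h RT incubation; reagents held at 4 deg C, protected from light.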
TDP1 cell noCPT – qHTS for Inhibitors of human tyrosyl-DNA phosphodiesterase 1 (TDP1): qHTS in cells in absence of CPT; Potency, µM (series often up to 46.2 µM), hits mostly inhibitors; DT40 Tdp1-/- hTDP1 cells, no CPT, ATP luminescence, 48 h; hit rate 15% among 420,000; also: nearly all actives have a fitted effect of over 55% in size
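Seeded 400 DT40-hTDP1 cells/well (vehicle DMSO, no 20 nM CPT); pinned compounds; ≥48 hr at 37 °C; CellTiter-Glo luminescence as viability measure.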
Each line names hits and unclear results; the compound was inactive in the other large screens. Calls follow the shape of the dose curve; as a rule, active = well fitted curve in the direction sought with a large enough effect; inconclusive = small, poorly fitted or top-dose-only effect, or another doubt; inactive = no such curve, though single readings can be large; an effect the other way counts as inactive or inconclusive.

CC1(C)Cc2cccc(OCC(=O)Nc3ccccc3F)c2O1	DT40 TDP1 CPT inconclusive, TDP1 cell noCPT inconclusive (no result: TDP1 inh)
COCCn1c(=O)c2c(nc3n2CC(C)CN3Cc2ccccc2)n(C)c1=O (stereo not given)	none
COc1ccc(CCN=C(N)Nc2nc(C)cc(C)n2)cc1	DT40 TDP1 CPT 7.3µM, TDP1 cell noCPT 7.3µM
O=C(c1ccc2c3c(cccc13)CC2)C1CCCN(Cc2cccnc2)C1 (stereo not given)	TDP1 cell noCPT inconclusive
O=C1NC(=O)C(Cc2ccccc2)(C2CCN(Cc3cccn3-c3cccnc3)CC2)N1 (stereo not given)	none (no result: PLK1 PBD block, GCN5L2 inh, TDP1 inh, VDR inh)
O=C(Oc1ccccc1)N1CCC2(CC1)CCN(c1ccccn1)CC2	DT40 TDP1 CPT 16.4µM, TDP1 cell noCPT inconclusive (no result: PLK1 PBD block, TDP1 inh)
Nc1cc(S(=O)(=O)Nc2cc(Cl)ccc2Cl)ccc1N1CCOCC1	PLK1 PBD block 1.9µM, DT40 TDP1 CPT inconclusive, VDR inh 35µM, TDP1 cell noCPT inconclusive
COc1ccc(-c2csc(NC(=O)Cc3cc(OC)c(OC)c(OC)c3)n2)cc1OC	DT40 TDP1 CPT 21µM, TDP1 cell noCPT 18µM
COc1cc(C2/C(=C(\O)c3ccc4c(c3)OCCO4)C(=O)C(=O)N2CCN2CCOCC2)cc(OC)c1OC (stereo not given)	none
C=C(NC(=O)C(=C)NC(=O)c1csc(C2=N[C@@H]3c4csc(n4)[C@H]4NC(=O)c5csc(n5)[C@H]([C@](C)(O)[C@@H](C)O)NC(=O)[C@H]5CSC(=N5)C(=CC)NC(=O)C([C@@H](C)O)NC(=O)c5csc(n5)[C@]3(CC2)NC(=O)[C@H](C)NC(=O)C(=C)NC(=O)[C@H](C)NC(=O)C([C@@H](C)CC)NC2C=Cc3c([C@H](C)O)cc(nc3C2O)C(=O)O[C@@H]4C)n1)C(N)=O (stereo not given in full)	DT40 TDP1 CPT 7.2µM, TDP1 cell noCPT 5.1µM (no result: PLK1 PBD block, GCN5L2 inh, TDP1 inh, VDR inh)
COc1ccc(C(=O)C2CCCN(Cc3cccc4c3OCO4)C2)cc1OC (stereo not given)	DT40 TDP1 CPT inconclusive, TDP1 cell noCPT 9.2µM (no result: TDP1 inh)
Cc1ccc(C(=O)N2CCCC2)cc1S(=O)(=O)N1CCCCC1	DT40 TDP1 CPT inconclusive, TDP1 cell noCPT inconclusive
Cc1ccc(CSC2=Nc3ccccc3C3=NC(CCC(=O)NCc4cccs4)C(=O)N23)c(C)c1 (stereo not given)	DT40 TDP1 CPT inconclusive, TDP1 cell noCPT inconclusive (no result: PLK1 PBD block)
O=C(COC(=O)c1ccc(S(=O)(=O)N2CCCCC2)cc1)NCc1ccc(F)cc1	none
O=C(CSc1cn[nH]n1)Nc1ccccc1C(=O)O	PLK1 PBD block inconclusive (no result: TDP1 inh)
CC1=C(C(=O)Nc2ccc(C)cc2C)C(c2cc(Br)ccc2F)n2ncc(C(=O)Nc3ccc(C)cc3)c2N1 (stereo not given)	DT40 TDP1 CPT inconclusive, TDP1 cell noCPT 11.6µM (no result: PLK1 PBD block)
CCOC(=O)c1ccccc1NC(=O)COC(=O)CC1CCCCC1	TDP1 inh 50.1µM, DT40 TDP1 CPT inconclusive, TDP1 cell noCPT inconclusive
CCc1nc2ccc(C(=O)N3CCN(C(C)=O)CC3)cn2c1N(C)C(=O)c1cccc(OC)c1	none (no result: GCN5L2 inh, TDP1 inh, VDR inh)
CC(=O)Nc1ccc(Cc2ccc3[nH]c(=O)cc(C)c3c2)cc1	none (no result: PLK1 PBD block, DT40 TDP1 CPT, VDR inh, TDP1 cell noCPT)
Cc1ccc(S(=O)ONc2cccc(NOS(=O)c3ccc(C)cc3)c2)cc1 (stereo not given)	DT40 TDP1 CPT inconclusive, TDP1 cell noCPT inconclusive (no result: GCN5L2 inh, TDP1 inh, VDR inh)
COc1ccccc1/C=C/C(=O)NNC(=O)c1cccs1	none
O=C(Cc1ccc(NC(=O)C2CCCN(C(=O)CCc3ccccc3)C2)cc1)Nc1cccc(C(=O)N2CCCC2)c1 (stereo not given)	DT40 TDP1 CPT 23µM, TDP1 cell noCPT 13µM (no result: GCN5L2 inh, TDP1 inh)
COc1ccc(/C=N\NC(=O)C2COc3ccccc3O2)cc1O (stereo not given)	DT40 TDP1 CPT 15µM, TDP1 cell noCPT inconclusive
CN(CCO)c1ccc(C=NNc2ccc([N+](=O)[O-])cc2S(=O)(=O)Nc2ccccc2C(=O)O)cc1	PLK1 PBD block 21µM, GCN5L2 inh inconclusive, VDR inh 79µM
CC(C)(O)C(=O)N=Nc1c(O)[nH]c2ccccc12	none
S=c1nc(Cc2ccccc2)[nH]c2ccccc12	DT40 TDP1 CPT 26µM, TDP1 cell noCPT inconclusive (no result: TDP1 inh)
CCOc1ccc(-n2cc(-c3ccccc3)c3c(NCc4ccccc4)ncnc32)cc1	DT40 TDP1 CPT inconclusive, TDP1 cell noCPT inconclusive (no result: PLK1 PBD block)
O=C(Nc1ccccn1)c1ccc2ccccc2c1O	PLK1 PBD block inconclusive, TDP1 cell noCPT 14.6µM (no result: TDP1 inh)
Cc1ccc(NS(=O)(=O)c2cccc(C(=O)Nc3cccnc3)c2)c(C)c1	DT40 TDP1 CPT inconclusive, TDP1 cell noCPT 14.6µM
COc1ccccc1CNC(=O)CCC(=O)n1ncc2cc(C)ccc21	none (no result: TDP1 inh)
C=CCOC(=O)C1=C(C)NC(C)=C(C(=O)OCC=C)C1c1cn(-c2ccccc2)nc1-c1ccco1	TDP1 cell noCPT inconclusive
COc1ccc(-n2c(/C=C/c3cccc(C(F)(F)F)c3)nc3ccccc3c2=O)cc1Cl	DT40 TDP1 CPT 8.2µM, TDP1 cell noCPT 13µM (no result: PLK1 PBD block)
CC(=O)c1c(C)[nH]c(C(=O)OCC(=O)NNC(=O)c2ccc([N+](=O)[O-])cc2)c1C	none
CC(=O)Nc1cccc(-c2ccnc3c2CC(C(=O)NCc2ccc(N4CCN(C)CC4)cc2)O3)c1 (stereo not given)	DT40 TDP1 CPT inconclusive, TDP1 cell noCPT inconclusive (no result: GCN5L2 inh, TDP1 inh, VDR inh)
COc1ccc(C(=O)N/C(=C\c2ccc3c(c2)OCO3)C(=O)N2CCOCC2)cc1	none (no result: TDP1 inh)
CN(C)c1ccc(CNS(=O)(=O)c2csc(C(N)=O)c2)cc1	DT40 TDP1 CPT 23.1µM, TDP1 cell noCPT 7.31µM
O=c1cc(-c2ccncc2)oc2c1ccc1ccccc12	DT40 TDP1 CPT inconclusive, TDP1 cell noCPT 23µM (no result: TDP1 inh)
O=C1C[C@H](c2ccccc2Cl)N1S(=O)(=O)c1ccccc1[N+](=O)[O-]	none (no result: PLK1 PBD block, GCN5L2 inh, DT40 TDP1 CPT, TDP1 cell noCPT)
CCN(CC)Cc1c(O)ccc2c([N+](=O)[O-])c(C)n(-c3ccc(OC)cc3)c12	DT40 TDP1 CPT 7.31µM, TDP1 cell noCPT 16.4µM
CC(=O)c1c(C)[nH]c(C(=O)COc2cc(C)cc(C)c2)c1C	DT40 TDP1 CPT inconclusive, TDP1 cell noCPT 16µM
CC(=O)c1cc(F)c(N2CCOCC2)cc1C	none
COC(=O)Nc1c(-c2ccccc2)nc2ccc(Cl)cn12	none
CCCCNC(=O)CSc1nc2cc3c(cc2c(=O)n1CCCC(=O)NCCc1ccc(OC)c(OC)c1)OCO3	none
CCN1CCCC1CN(Cc1cc2cc(C)cc(C)c2[nH]c1=O)C(=O)Nc1ccccc1OC (stereo not given)	DT40 TDP1 CPT 13µM, TDP1 cell noCPT 21µM
